Measurements: ChEMBL document CHEMBL3988442, “University of Dundee, Small-Polar-MMV Screening Library” (2021)
For some of these results: Entries with a potency or affinity are not part of this list.

Legend:
Set-up in all cases: scale not given: direction of the effect not stated beside the values
[1] = molecular target: Protein translocase subunit SecA (Escherichia coli (strain K12)) (UniProt P10408); test: Assay to Identify E. coli SecA ATPase Inhibitors; type: functional; details: 30 µM
[2] = molecular target: T1, Ubiquitin-activating enzyme e1, putative (Leishmania donovani (strain BPK282A1)) (UniProt E9BSI1); test: Leishmania donovani Ubiquitin Activating Enzyme (LdE1); type: functional; details: 30 µM
T1 sequence (whole entry): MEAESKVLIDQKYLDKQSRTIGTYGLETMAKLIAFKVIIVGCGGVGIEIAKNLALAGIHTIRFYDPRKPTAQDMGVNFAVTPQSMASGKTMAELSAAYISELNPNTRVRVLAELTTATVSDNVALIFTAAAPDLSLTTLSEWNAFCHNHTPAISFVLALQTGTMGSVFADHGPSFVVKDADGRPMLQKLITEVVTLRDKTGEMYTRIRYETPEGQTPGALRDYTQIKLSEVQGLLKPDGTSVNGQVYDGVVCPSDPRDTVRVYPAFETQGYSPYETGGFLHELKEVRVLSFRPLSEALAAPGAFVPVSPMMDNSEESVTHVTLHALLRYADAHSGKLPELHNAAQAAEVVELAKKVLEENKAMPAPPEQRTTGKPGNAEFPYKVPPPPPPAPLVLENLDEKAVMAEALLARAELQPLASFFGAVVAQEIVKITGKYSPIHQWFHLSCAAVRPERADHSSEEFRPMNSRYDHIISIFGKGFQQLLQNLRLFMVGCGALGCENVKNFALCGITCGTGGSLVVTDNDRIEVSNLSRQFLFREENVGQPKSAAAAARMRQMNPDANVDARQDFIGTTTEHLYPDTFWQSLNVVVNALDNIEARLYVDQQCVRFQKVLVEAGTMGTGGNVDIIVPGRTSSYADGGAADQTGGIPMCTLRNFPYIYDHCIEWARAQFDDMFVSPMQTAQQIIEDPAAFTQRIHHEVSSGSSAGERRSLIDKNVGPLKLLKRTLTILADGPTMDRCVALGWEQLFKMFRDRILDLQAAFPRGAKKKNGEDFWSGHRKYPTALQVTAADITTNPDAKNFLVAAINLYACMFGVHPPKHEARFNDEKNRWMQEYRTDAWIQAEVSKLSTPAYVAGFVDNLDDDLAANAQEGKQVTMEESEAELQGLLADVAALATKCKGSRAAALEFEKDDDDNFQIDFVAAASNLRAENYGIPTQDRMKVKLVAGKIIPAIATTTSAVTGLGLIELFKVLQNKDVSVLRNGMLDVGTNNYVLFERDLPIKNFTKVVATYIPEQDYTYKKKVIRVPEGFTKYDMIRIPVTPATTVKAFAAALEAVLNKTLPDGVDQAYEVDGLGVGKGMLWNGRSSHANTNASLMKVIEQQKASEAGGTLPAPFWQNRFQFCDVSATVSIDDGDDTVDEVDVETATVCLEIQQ

[3] = molecular target: AMP-activated protein kinase, AMPK (Homo sapiens) (UniProt P54646+O43741+P54619+Q9UGJ0+Q9Y478+Q13131+Q9UGI9); test: AMP-dependent Kinase enzyme assay. An in vitro enzyme assay that detects ADP turnover that is directly proportional to AMPK activity. This uses naive AMPK that is activated during the assay with MK-8722; type: functional; details: 30 µM
[4] = molecular target: Sialic acid-binding Ig-like lectin 9 (Homo sapiens) (UniProt Q9Y336); test: Hs-Siglec9 ALPHAscreen SOP 20170721; details: 10 µM
[5] = system: Trypanosoma cruzi; test: Trypanosoma cruzi phosphomannomutase and mannose-1-phosphate guanylyltransferase assay; type: functional; details: 10 µM
[6] = molecular target: T2, Arginase-2, mitochondrial (Homo sapiens) (UniProt P78540); test: in vitro enzyme assay to detect the production of urea directly proportional to the activity of Arginase II; type: functional; details: 33.3 µM; also: in the data most compounds retested in dose-response had high values
T2 sequence (whole entry): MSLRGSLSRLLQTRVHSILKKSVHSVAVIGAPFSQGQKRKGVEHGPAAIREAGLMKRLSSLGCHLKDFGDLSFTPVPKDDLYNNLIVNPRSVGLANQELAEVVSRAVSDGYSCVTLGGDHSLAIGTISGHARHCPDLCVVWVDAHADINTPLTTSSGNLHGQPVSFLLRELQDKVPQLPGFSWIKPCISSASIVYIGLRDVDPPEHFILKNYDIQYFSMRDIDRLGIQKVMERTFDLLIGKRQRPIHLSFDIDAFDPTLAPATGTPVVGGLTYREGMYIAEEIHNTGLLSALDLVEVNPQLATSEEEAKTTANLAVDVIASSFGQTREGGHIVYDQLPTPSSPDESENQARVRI

[7] = molecular target: T3, Proteasome subunit beta (Trypanosoma cruzi) (UniProt O96673); test: Trypanosoma cruzi proteasome chymotrypsin-like activity (TcProtChymo) assay.; also: in the data most compounds retested in dose-response had high values; type: functional; details: 9.37 µM
T3 sequence (whole entry): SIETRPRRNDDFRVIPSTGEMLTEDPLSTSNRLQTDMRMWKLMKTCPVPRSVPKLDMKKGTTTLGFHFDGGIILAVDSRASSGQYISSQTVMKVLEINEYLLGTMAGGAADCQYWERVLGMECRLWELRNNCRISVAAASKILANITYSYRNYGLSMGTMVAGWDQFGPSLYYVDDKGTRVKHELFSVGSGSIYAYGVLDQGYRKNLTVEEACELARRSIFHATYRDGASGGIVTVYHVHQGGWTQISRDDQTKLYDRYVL

[8] = species: Homo sapiens; test: To identify inhibition of the IFN signalling (Jak-Stat) pathway via expression of an eGFP reporter gene under the control of an IFN-stimulated response element (ISRE) containing MxA promoter.; type: functional; details: 30 µM
[9] = molecular target: T4, Tyrosyl-tRNA synthetase, putative (Trypanosoma cruzi (strain CL Brener)) (UniProt Q4DSP6); test: Trypanosoma cruzi tyrosyl tRNA synthetase (TcYRS) _High Tyrosine SOP; type: functional; details: 30 µM; also: in the data most compounds retested in dose-response had high values
T4 sequence (whole entry): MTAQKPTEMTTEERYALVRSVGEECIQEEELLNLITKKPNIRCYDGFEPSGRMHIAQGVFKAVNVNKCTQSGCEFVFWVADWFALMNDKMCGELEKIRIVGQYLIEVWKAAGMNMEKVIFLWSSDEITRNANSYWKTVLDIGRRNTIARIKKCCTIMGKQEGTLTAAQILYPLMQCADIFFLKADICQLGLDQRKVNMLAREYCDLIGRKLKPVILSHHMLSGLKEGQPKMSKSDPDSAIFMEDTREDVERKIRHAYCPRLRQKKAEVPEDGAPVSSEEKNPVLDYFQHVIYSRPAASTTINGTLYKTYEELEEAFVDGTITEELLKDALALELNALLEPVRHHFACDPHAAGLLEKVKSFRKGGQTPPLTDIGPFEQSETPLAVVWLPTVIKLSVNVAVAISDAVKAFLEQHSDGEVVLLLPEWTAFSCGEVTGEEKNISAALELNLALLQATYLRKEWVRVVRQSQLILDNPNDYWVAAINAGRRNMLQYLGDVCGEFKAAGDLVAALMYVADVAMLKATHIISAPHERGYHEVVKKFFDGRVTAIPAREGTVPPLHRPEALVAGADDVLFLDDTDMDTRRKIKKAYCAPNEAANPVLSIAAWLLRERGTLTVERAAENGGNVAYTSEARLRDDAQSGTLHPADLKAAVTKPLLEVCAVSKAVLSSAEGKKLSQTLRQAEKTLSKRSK

[10] = molecular target: T4, Tyrosyl-tRNA synthetase, putative (Trypanosoma cruzi (strain CL Brener)); test: Trypanosoma cruzi tyrosyl tRNA synthetase (TcYRS) SOP; type: functional; details: 30 µM
[11] = molecular target: Chromo domain-containing protein 1 (Saccharomyces cerevisiae (strain ATCC 204508 / S288c) (Baker's yeast)) (UniProt P32657); test: ScCHD-1 Enzyme Inhibition Assay; type: functional; details: 30 µM; also: in the data most compounds retested in dose-response had high values
Sequence of Chromo domain-containing protein 1 (Saccharomyces cerevisiae (strain ATCC 204508 / S288c) (Baker's yeast)) (P32657 whole entry, the tested form may be a part): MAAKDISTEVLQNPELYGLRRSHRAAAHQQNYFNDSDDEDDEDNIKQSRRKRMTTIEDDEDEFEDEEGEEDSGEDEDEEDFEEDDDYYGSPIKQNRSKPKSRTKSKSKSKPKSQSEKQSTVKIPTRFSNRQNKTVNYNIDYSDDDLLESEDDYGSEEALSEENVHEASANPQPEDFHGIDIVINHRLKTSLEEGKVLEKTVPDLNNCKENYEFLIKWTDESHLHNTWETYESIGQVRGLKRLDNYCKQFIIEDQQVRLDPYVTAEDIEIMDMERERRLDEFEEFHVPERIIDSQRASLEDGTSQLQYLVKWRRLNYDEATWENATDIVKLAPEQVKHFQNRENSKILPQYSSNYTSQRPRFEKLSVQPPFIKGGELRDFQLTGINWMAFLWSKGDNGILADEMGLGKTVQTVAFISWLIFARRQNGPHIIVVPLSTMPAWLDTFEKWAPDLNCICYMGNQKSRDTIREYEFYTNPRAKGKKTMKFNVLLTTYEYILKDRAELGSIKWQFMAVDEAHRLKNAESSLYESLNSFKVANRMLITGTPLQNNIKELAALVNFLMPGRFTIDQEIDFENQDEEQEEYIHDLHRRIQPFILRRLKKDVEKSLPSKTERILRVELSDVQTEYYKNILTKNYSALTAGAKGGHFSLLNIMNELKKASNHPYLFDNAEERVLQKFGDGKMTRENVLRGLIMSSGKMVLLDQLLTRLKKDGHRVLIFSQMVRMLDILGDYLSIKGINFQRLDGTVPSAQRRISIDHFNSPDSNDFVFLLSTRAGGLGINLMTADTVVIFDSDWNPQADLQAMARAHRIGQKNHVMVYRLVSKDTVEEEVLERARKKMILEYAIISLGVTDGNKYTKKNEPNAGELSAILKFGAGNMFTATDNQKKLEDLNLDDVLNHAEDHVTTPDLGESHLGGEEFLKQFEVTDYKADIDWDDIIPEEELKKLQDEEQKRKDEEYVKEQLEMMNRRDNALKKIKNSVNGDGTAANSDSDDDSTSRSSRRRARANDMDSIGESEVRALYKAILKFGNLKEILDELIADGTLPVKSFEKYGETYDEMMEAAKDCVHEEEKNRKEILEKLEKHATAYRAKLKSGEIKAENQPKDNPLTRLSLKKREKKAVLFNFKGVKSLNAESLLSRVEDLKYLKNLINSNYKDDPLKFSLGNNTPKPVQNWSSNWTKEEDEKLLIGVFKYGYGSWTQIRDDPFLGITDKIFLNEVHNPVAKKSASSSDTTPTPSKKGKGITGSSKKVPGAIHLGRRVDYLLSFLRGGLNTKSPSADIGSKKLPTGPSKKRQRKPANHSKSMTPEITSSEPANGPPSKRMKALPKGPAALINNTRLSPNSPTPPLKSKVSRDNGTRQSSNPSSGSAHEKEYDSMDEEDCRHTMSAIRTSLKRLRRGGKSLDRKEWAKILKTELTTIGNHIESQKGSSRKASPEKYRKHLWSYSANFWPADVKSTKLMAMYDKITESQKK

Sequence of Sialic acid-binding Ig-like lectin 9 (Homo sapiens) (Q9Y336 whole entry): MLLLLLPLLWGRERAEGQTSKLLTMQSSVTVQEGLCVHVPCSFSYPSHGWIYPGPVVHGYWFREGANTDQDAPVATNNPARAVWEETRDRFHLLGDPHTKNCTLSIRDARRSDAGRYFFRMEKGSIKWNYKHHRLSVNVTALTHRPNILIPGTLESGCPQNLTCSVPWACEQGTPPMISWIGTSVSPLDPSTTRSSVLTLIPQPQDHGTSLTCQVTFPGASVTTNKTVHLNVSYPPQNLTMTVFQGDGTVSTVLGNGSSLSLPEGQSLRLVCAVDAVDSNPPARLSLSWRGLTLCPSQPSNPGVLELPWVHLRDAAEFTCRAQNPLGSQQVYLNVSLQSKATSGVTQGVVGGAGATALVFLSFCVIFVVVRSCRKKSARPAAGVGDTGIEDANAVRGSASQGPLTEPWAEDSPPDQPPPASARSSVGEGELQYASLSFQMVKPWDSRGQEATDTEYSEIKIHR
Sequence of Protein translocase subunit SecA (Escherichia coli (strain K12)) (P10408 whole entry): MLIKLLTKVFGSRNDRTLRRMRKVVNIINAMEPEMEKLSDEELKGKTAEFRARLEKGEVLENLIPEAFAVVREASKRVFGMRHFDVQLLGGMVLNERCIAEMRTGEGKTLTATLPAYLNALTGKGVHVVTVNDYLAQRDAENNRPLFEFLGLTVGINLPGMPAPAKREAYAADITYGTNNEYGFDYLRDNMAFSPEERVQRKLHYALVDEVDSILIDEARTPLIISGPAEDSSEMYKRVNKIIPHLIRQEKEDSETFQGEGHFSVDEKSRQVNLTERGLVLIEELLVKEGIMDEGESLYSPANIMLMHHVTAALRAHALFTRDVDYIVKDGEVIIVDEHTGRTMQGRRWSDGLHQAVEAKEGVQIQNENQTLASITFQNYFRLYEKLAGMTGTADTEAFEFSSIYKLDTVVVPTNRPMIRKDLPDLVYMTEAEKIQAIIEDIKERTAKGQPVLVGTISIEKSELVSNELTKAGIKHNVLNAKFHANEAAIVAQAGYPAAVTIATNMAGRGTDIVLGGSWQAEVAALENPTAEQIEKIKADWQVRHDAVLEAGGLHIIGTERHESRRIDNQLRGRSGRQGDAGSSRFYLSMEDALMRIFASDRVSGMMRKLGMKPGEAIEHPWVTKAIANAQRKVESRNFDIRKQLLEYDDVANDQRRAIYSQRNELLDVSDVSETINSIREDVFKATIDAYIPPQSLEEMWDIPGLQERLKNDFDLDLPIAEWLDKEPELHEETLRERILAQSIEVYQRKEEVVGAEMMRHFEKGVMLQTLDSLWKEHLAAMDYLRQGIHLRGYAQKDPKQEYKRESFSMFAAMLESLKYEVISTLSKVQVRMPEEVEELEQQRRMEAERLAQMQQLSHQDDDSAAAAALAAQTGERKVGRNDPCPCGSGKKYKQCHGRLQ

SMILES | Percent Effect [1] | Percent Effect [2] | Percent Effect [3] | Percent Effect [4] | Percent Effect [5] | Percent Effect [6] | Percent Effect [7] | Percent Effect [8] | Percent Effect [9] | Percent Effect [10] | Percent Effect [11]
Cc1ccc(=O)n(CC2(O)CCN(Cc3cnc(C)nc3)CC2)n1 | -6.32% | 6.76% | 4.75% | -1.5% | -2.96% | -3.48% | 11.9% | 17.5% | -1.07% | 3.9% | 5.12%
O=C(Nc1nc2c(s1)CCC2)c1cccnc1N1CCOCC1 | -0.311% | -2.63% | 9.51% | -0.88% | -4.19% | 11.8% | 4.7% | 2.75% | 0% | -2.6% | 1.45%
O=C(Cn1ccc2sccc2c1=O)NCc1ccc2c(c1)OCO2 | -3.35% | 5.2% | 2.53% | 0.145% | -5.62% | 4.52% | 4.53% | 1.29% | 5.29% | 11.5% | -2.27%
Cc1nc(O)c2nnn(C[C@H]3CCCN3C(=O)CCC3CCCC3)c2n1 | -1.52% | -4.05% | 9.5% | -1.58% | -1.78% | -1.62% | 2.5% | -0.726% | -1.07% | -1.3% | 13.7%
O=C(NCc1ccc(F)cc1)N1CCC(C2OCCO2)CC1 | -3.74% | 7.89% | 6.23% | 6.03% | -1.66% | -8.28% | 12.4% | 13.8% | 6.38% | 13% | -4.56%
CC(C)C(C(=O)N1CCCN(Cc2nccn2C)CC1)N1CCCC1 (stereo not given) | -1.38% | 21.6% | -0.295% | -3.06% | -1.58% | -2.77% | 10.6% | 20% | 2.97% | 13.4% | -5.79%
c1cnnc(N2CCCC(NCc3nc(C4CC4)no3)C2)c1 (stereo not given) | -4.19% | -2.6% | -5.27% | 7.57% | 7.18% | 23.4% | 11.3% | -1.78% | 16.1% | 28.4% | -2.42%
CN(C)C(=O)[C@H]1C[C@@H]2CCN(C3CCOCC3)C[C@H]2O1 | -0.651% | 2.67% | -1.32% | -3.17% | 4.44% | -50.7% | -1.03% | -1.34% | -1.04% | -5% | -4.08%
COc1ccc2cc(C3CN(C(=O)C4CCOCC4)CCO3)ccc2c1 (stereo not given) | -3.12% | 2.7% | 1.82% | 0.48% | 1.93% | 2.38% | 9.31% | -4.85% | 4.76% | 12.2% | -2.89%
COC(CNC(=O)N1CCC(n2cncn2)CC1)c1ccccc1 (stereo not given) | -0.684% | -3.8% | 13.4% | 3.12% | -1.13% | 1.94% | 0.686% | 0.165% | 2.08% | 2.53% | -14.3%
CC(NC(=O)NCc1ccoc1)c1ccc2c(c1)CCC(=O)N2 (stereo not given) | -9.31% | -7.79% | -9.15% | 13% | 12.2% | 2.49% | 28.6% | 16.5% | 8.74% | 24.4% | -9.68%
CC(C)CNC(=O)[C@H]1CCS(=O)(=O)[C@@H]2CN(Cc3cccc(Cl)c3)C[C@H]12 | -8.49% | 0% | 6.38% | 3.48% | -2.15% | 0% | 12.3% | 12.5% | 3.96% | 1.22% | 3.36%
Cc1cc(N2CCN(CCO)CC2)nc(-c2ccncc2)n1 | -0.472% | 5.26% | 0.962% | -2.69% | -0.876% | -8.28% | 21.6% | -0.921% | 7.45% | 7.79% | -4.96%
Cc1nc(CCCNC(=O)C2CC(=O)N(C3CC3)C2)sc1C (stereo not given) | 6.83% | 16.4% | -10.9% | 5.44% | 1.59% | -10.8% | 16.9% | 25.5% | 8.33% | 28.4% | 2.71%
CCc1nc(C2CCCN2CC(=O)Nc2sc(C)c(C)c2C)no1 (stereo not given) | -2.85% | -5.2% | 3.9% | 11.2% | 1.69% | -1.42% | -8.11% | 11.2% | 13.6% | 14.6% | -1.21%
COCCCC1(CO)CCCN(CCc2ccccc2)C1 (stereo not given) | -1.32% | -2.74% | -1.63% | -2.32% | -5.09% | 0.909% | -0.887% | -2.97% | 1.07% | 2.5% | -2.34%
CCc1nc2n(n1)CC(NCc1nc(C)ccc1O)CC2 (stereo not given) | -5.74% | 7.89% | 1.61% | 1.6% | 5.16% | -2.37% | 5.85% | -1.01% | 0% | 10.4% | -1.98%
CCOc1ccccc1-c1noc(CN2CC(n3cccn3)C2)n1 | -1.57% | 2.6% | 2.37% | -3.32% | 8.13% | -3.16% | 2.99% | 4.34% | 0.952% | 7.06% | -6.41%
CC(C)NC(=O)COc1nc(C(C)(C)C)no1 | -4.03% | 13.5% | -3.54% | 27.8% | 5.21% | 0.952% | 4.31% | -3.96% | -0.529% | 4.88% | -3.56%
CCN(C(=O)CS(=O)(=O)Cc1cc(Cl)c2c(c1)OCCCO2)C1CC1 | 2.17% | 5.06% | -1.41% | -13.2% | -7.84% | 5.32% | 7.62% | 8.01% | 3.45% | 16.5% | -6.8%
